# The source made the active and inactive calls.
# What was measured:
# [1] = test system: PRMT1 (protein arginine N-methyltransferase 1); test: small molecules binding arginine methyltransferase PRMT1 – biochemical, small-molecule microarray, 635 nm fluorescence, primary screen (AID 1088); details: higher = more signal;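 further: binding of Prmt1 protein to compounds spotted on small-molecule microarray slides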
# [2] = growth effects on S. cerevisiae YJM789 – YJM789 clinical isolate, OD600, 24 h, basal, primary screen (AID 1089); details: higher = more signal, called active from +8 up or from −8 down;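 further: growth of clinical yeast isolate S. cerevisiae YJM 789 seeded 1000 cells per well; test concentration not given here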
# [3] = S. pombe growth modifiers, basal conditions – strain 972, OD600, 24 h, no modulator, primary screen (AID 1090);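 further: basal condition with compound alone and no growth modifier present; test concentration not given here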; details: S. pombe 972 growth, higher = more signal, called active from +8 up or from −8 down
# [4] = budding yeast growth modifiers under rapamycin – strain BY4716, OD600, 96 h, primary screen (AID 1091); further: test concentration not given here; details: S. cerevisiae BY4716 + rapamycin, higher = more signal, called active from +8 up or from −8 down
# [5] = target: Torsin-1A-interacting protein 2 (Homo sapiens) (UniProt Q8NFQ8); test: small molecules binding lysate-expressed LULL1 – cell lysate, human LULL1 lysate, 635/667 nm fluorescence, primary screen (AID 1092); details: small-molecule microarray, hLULL1 lysate binding, 635 nm fluorescence; higher = more signal;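 further: probe is lysate of COS7 cells overexpressing human LULL1; score merges per-feature 667 nm fluorescence with signal-to-noise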
# Chain of Torsin-1A-interacting protein 2 (Homo sapiens) (Q8NFQ8 whole entry, looked up): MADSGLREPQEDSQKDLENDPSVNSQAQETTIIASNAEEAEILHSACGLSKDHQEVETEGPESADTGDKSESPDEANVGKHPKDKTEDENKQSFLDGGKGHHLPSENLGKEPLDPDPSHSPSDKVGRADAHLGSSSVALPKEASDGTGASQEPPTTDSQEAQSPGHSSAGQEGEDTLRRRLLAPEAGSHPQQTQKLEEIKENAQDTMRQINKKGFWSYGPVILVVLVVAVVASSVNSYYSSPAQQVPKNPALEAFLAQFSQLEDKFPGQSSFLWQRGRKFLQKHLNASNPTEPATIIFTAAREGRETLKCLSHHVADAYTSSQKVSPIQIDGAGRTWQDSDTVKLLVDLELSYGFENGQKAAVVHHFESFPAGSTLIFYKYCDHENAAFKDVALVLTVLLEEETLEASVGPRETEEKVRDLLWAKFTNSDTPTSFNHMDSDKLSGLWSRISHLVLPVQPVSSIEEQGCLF
# [6] = optical density change of DRC41 E. coli – strain DRC41, OD650, 24 h, E. coli filamentation project, primary screen (AID 1093);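 further: MC1000 strain lacking acrAB efflux and sulA so SOS filamentation is blocked; test concentration not given here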; details: E. coli DRC41 growth, higher = more signal, called active from +8 up or from −8 down
# [7] = probe aLefty2 binding to arrayed compounds – biochemical, biotinylated probe, 635/667 nm fluorescence, primary screen (AID 1094); details: small-molecule microarray, higher = more signal;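 further: score merges spot fluorescence near 667 nm with spot signal-to-noise ratio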
# [8] = test system: Noggin (protein binding on small-molecule microarray); test: small molecules binding Noggin protein – biochemical, 635/667 nm fluorescence, primary screen (AID 1095); details: 635 nm fluorescence, higher = more signal;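 further: score merges 667 nm feature fluorescence with signal to noise over triplicate slides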
# [9] = target: Neurogenic locus notch homolog protein 3 (Homo sapiens) (UniProt Q9UM47); test: small molecules binding NOTCH3 protein – biochemical, 635/667 nm fluorescence, primary screen (AID 1096); details: small-molecule microarray, 635 nm fluorescence, higher = more signal
# Chain of Neurogenic locus notch homolog protein 3 (Homo sapiens) (Q9UM47 whole entry, looked up): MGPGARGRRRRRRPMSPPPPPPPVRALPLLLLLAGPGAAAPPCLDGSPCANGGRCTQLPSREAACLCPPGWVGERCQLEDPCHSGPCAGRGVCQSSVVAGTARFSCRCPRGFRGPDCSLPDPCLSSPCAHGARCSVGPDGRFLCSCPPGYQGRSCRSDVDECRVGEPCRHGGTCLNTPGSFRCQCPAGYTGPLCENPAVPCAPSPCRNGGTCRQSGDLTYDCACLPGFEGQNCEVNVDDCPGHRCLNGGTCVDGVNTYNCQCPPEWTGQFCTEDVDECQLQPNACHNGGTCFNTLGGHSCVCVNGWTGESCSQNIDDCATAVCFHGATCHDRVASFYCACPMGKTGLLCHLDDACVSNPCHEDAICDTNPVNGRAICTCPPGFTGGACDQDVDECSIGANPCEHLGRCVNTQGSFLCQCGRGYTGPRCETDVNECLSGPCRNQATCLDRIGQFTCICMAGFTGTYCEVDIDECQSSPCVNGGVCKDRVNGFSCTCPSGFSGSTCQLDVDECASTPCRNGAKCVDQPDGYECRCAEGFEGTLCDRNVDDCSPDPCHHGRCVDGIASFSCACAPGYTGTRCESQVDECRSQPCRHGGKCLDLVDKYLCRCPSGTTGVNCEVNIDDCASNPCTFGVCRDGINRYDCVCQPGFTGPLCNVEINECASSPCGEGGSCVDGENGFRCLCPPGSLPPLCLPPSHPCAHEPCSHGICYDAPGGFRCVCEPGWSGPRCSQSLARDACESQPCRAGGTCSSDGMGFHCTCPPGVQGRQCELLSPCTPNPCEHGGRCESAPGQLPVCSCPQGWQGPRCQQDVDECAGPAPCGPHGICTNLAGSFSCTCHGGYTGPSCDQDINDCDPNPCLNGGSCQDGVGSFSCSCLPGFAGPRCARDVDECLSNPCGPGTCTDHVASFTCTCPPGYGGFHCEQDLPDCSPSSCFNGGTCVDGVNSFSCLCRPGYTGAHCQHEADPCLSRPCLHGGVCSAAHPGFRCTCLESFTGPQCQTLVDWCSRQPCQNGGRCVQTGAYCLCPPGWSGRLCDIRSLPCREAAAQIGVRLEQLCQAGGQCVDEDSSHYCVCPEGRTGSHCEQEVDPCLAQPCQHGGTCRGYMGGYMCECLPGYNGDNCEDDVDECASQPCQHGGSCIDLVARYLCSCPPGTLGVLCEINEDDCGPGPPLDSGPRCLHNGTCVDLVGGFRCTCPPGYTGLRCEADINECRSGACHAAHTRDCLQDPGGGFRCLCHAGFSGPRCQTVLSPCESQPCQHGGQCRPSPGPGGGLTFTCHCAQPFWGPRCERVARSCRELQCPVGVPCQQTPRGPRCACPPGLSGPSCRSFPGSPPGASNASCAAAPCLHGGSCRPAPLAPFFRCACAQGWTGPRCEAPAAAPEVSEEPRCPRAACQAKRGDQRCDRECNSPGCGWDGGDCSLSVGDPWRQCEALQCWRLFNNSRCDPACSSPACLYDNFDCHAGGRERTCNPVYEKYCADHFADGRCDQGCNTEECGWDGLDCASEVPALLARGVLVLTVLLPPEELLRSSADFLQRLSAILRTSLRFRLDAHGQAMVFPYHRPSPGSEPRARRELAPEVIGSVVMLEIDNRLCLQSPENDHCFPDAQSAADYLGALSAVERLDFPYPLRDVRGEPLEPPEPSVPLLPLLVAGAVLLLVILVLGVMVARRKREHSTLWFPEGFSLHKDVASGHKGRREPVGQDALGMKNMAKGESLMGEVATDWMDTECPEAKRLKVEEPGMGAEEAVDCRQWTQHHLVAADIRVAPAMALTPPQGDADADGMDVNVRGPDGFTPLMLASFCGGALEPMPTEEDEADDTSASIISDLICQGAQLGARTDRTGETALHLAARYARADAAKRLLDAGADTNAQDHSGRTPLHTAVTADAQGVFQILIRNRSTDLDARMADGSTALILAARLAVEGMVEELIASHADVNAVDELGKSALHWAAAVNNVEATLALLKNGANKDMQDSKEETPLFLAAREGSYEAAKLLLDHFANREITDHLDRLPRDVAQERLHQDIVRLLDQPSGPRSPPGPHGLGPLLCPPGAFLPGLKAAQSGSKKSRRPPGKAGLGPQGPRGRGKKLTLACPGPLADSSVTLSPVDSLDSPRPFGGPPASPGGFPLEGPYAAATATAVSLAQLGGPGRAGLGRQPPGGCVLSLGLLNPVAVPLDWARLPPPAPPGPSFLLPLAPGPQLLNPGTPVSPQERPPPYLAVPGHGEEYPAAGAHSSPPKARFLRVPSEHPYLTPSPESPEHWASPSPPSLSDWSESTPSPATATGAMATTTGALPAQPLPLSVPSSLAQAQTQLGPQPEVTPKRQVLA
# [10] = probe aEGFR binding to arrayed compounds – biochemical, biotinylated probe, 635/667 nm fluorescence, primary screen (AID 1097); details: small-molecule microarray, higher = more signal;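 further: probe is a biotinylated anti-EGFR antibody binding compounds printed on slides; score combines fluorescence near 667 nm and signal to noise of each spot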
SMILES,composite z-score [1],z-score [2],z-score [3],z-score [4],composite z-score [5],z-score [6],composite z-score [7],composite z-score [8],composite z-score [9],composite z-score [10]
CCOC(=O)C1=C[C@@H](C(C)(C)C)N(S(=O)(=O)c2ccc(C)cc2)[C@H]1c1ccc(F)cc1,1.5,0.518 (inactive),1.95 (inactive),1.92 (inactive),3.07,-1.02 (inactive),-0.0341,0.989,1.07,-0.0004
COCCOC(=O)N1C(=O)[C@@]2(c3cc(C#Cc4ccc(OC)cc4)ccc31)[C@H](c1ccc(OCCO)cc1)N1[C@H](c3ccccc3)[C@H](c3ccccc3)OC(=O)[C@H]1[C@@H]2C(=O)N1CCN(c2ncccn2)CC1,1.55,2.92 (inactive),2.3 (inactive),7.54 (inactive),1.55,0.468 (inactive),0.127,1.06,1.08,0.178
CCCC[C@H]1OB(O)C[C@H]2C1=C(COC)C[C@H]1C(=O)N(C)C(=O)[C@H]12,-0.15,-0.937 (inactive),-0.775 (inactive),-0.635 (inactive),0.0079,-0.908 (inactive),-0.157,1.08,0.769,-0.139
C=CCOC(=O)[C@@H]1[C@H]2C(=O)O[C@H](c3ccccc3)[C@H](c3ccccc3)N2[C@H](c2ccc(OCCOC(=O)[C@H]3C[C@H]4C(=O)N5CCC[C@H]5C(=O)N4[C@H]3c3ccc(O)cc3)cc2)[C@@]12C(=O)Nc1ccc(I)cc12,1.54,0.825 (inactive),0.267 (inactive),3.14 (inactive),1.95,0.553 (inactive),-0.203,1.46,1.07,-0.119
O=C(OCc1ccccc1)C1=CCC2c3[nH]c4ccccc4c3C(=O)C1N2S(=O)(=O)c1ccccc1[N+](=O)[O-] (stereo not given),1.52,0.802 (inactive),1.1 (inactive),7.14 (inactive),3.57,-0.639 (inactive),0.0673,0.614,1.03,-0.112
COc1cccc(-c2cccc(=O)o2)c1,0.274,-1.24 (inactive),-3.46 (inactive),1.42 (inactive),-0.33,0.696 (inactive),0.716,0.335,-0.476,0.08
[N-]=[N+]=NCc1ccccc1C[C@]1(C(N)=O)COC(c2ccc(OCCCO)cc2)=N1,0.945,-4.72 (inactive),-1.09 (inactive),-1.19 (inactive),3.1,1.95 (inactive),0.0567,-0.572,0.31,0.0641
NC(=O)[C@@H]1[C@H]2C(=O)O[C@H](c3ccccc3)[C@H](c3ccccc3)N2[C@H](c2ccc(O)cc2)[C@@]12C(=O)Nc1ccccc12,1.41,0.0549 (inactive),-1.41 (inactive),0.386 (inactive),3.53,1.11 (inactive),-0.107,-0.952,0.118,-0.289
C=C(CCCC)/C(=C/C[C@H](OC(=O)c1ccncc1)c1ccccc1OCCO)c1cnc2ccccc2c1,1.55,-1.73 (inactive),-1.14 (inactive),3.47 (inactive),1.34,-0.0552 (inactive),-0.217,1.27,1.13,-0.111
O=C(NCCN1CCOCC1)[C@@H]1c2ccccc2C(=O)N(C2CCCCC2)[C@H]1c1ccc(CO)cc1,0.403,-0.166 (inactive),-0.556 (inactive),0.0989 (inactive),2.35,-0.0985 (inactive),-0.0042,-0.562,-0.565,-0.2
COc1ccc(C(=O)Nc2ccc(CN3C(=O)[C@]4(O[C@H](CCO)[C@@H]([Si](C)(C)c5ccc(OC)cc5)[C@@H]4C)c4ccccc43)cc2)cc1,1.47,-0.0534 (inactive),-12.2 (active),1.62 (inactive),2.17,-0.324 (inactive),0.0412,0.827,1.13,-0.183
Cc1ccc(S[C@]2(C(=O)NCCCN(C)C)CC(=O)N(Cc3ccccc3C(F)(F)F)[C@@H]2c2ccc(CO)cc2)cc1,0.486,-0.339 (inactive),-0.543 (inactive),-0.914 (inactive),1.91,0.783 (inactive),0.0446,-0.858,-1.3,-0.227
CCc1cccc(NC(=O)O[C@H]2[C@H](OC(=O)Nc3ccccc3-c3ccccc3)[C@@H](OC(=O)Nc3ccccc3-c3ccccc3)[C@@H](OC)O[C@@H]2CO)c1,1.53,0.182 (inactive),1.42 (inactive),-2.51 (inactive),3.43,-1.31 (inactive),0.126,0.666,1.07,0.0506
CN(C)CCCC[C@@H]1NC(=O)[C@H]2C[C@@H](C(=O)NCCCCCCN)[C@@H](c3ccc(O)cc3)N2C1=O,1.57,0.307 (inactive),-0.235 (inactive),-0.447 (inactive),3.08,0.278 (inactive),1.14,1.84,1.15,0.566
